# TWEAK Fn14 block – blocks TWEAK-Fn14 interaction in a reporter cell assay. TWEAK-stimulated Fn14 reporter cells, luciferase luminescence, 8 h. inhibition, % at 10 µM. 360,000 tested, 2% active; in the data active = inhibition above about 50%
# CF NFkB inh – cystic fibrosis NF-kB activation inhibition; AID 588850; 360,000 tested, 0.86% active; inhibition, % at 5 µM; KKLEB NF-kB-GFP reporter, PAF-induced, GFP fluorescence overnight;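 active = at least 50% inhibition at 5 µM, scaled per plate between neutral and stimulator controls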;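 also: PAF is a Pseudomonas aeruginosa culture filtrate used as stimulus; plate controls were PAF-stimulated DMSO wells for no effect and unstimulated DMSO wells for full effect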
# TROY NFkB inh – blocks TROY-dependent signaling in reporter cells; Q293 LMP1-TROYcd NF-kB luciferase reporter, 4 h; inhibition, % at 10 µM; 360,000 tested, 0.98% active; AID 1347056;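 active = compounds whose plate-normalised and pattern-corrected inhibition of the luciferase reporter signal at the single screening dose is 50% or more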
# Peg3 prom inh – inhibitors of Peg3 promoter; inhibition, % at 20 µM; 360,000 tested, 1.7% active; HeLa PEG-Prom luciferase reporter, luminescence, overnight;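 active = inhibition of at least 50% at 20 µM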
# KKLEB tox – CF airway cell cytotoxicity counter-screen | KKLEB CF airway cells viability, ATPlite luminescence, overnight; hits give low values; cells stimulated with P. aeruginosa culture filtrate | activity change (cytotoxicity), % at 5 µM | 360,000 tested, 0.36% active;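 active = corrected activity change at or below -50% at 5 µM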
# HIF-2a inh – blocks HIF-2a reporter activity; 360,000 tested, 0.72% active; 786-0 RCC cells HIF-2a reporter, luciferase luminescence, overnight; inhibition, % at 18.8 µM; AID 624352;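 active = inhibition of the luminescence signal of 40% or more relative to plate controls, in a single-dose primary screen at 18.75 µM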
# * marks the source's active call; other numbers are inactive results; nt = no result given; ! = a repeat was not active. Shown are actives, neighbours in structure and some others; about 4% of the full set was active somewhere.
SMILES,TWEAK Fn14 block,CF NFkB inh,TROY NFkB inh,Peg3 prom inh,KKLEB tox,HIF-2a inh
CCCCNC(=S)N/N=C1\C(=O)c2cccc3cccc1c23,-12,-5,7,-7,7,-2
NC(CO)c1csc(Nc2ccc(C(=O)c3ccccc3)cc2)n1 (stereo not given),-1,14,-6,-22,-11,-27
Cc1cn(CC(=O)NCC(c2ccccc2)c2ccccc2)c(=O)[nH]c1=O,-4,-6,-7,7,11,9
Cc1cc(C)cc(C(=O)Nc2ccc(N3CCN(C(=O)c4ccco4)CC3)cc2)c1,-6,13,0,3,-17,5
O=C(Nc1nc2ccccc2c(=O)s1)c1ccco1,54*,11,5,-1,-12,2
CN1CCN(C(=O)c2ccccc2N(Cc2ccccc2)S(C)(=O)=O)CC1,72*,0,7,3,1,15
Cc1ccc(-c2nc(N/N=C/c3cccnc3)c3ccccc3n2)cc1,43,-28,-3,-114,-71*,-221
O=C(NCc1ccccc1)C(c1ccc(-c2ccccc2)cc1)N1CCN(CCN2CCOCC2)CC1 (stereo not given),nt,nt,nt,nt,nt,-2
Cc1ccc2[nH]c(C(=O)NN=C3CCCCC3)c(-c3ccccc3)c2c1,51*,9,27,13,-4,16
O=C(O)CCCCCCCC(=O)O,12,-5,-6,1,-13,0
COc1ccc(-c2noc(COC(=O)c3ccco3)n2)cc1OC,-4,4,-6,-3,1,-5
CC(C)NS(=O)(=O)c1ccc(Br)c(C(=O)OC(C)C(=O)NC2CCCCC2C)c1 (stereo not given),-7,-19,8,10,10,9
CC(=O)NC(Nc1c(C)n(C)n(-c2ccccc2)c1=O)C(Cl)(Cl)Cl (stereo not given),-1,0,63*,13,0,13
Cn1cc([C@]2(O)C(=O)Nc3ccc(OC(F)(F)F)cc32)c2ccccc21,nt,nt,nt,nt,nt,23
CCN(CC)CCOC(=O)c1ccc(NC(=O)/C=C/c2cccs2)cc1,64*,5,74*,-77,0,-64
CN(C)c1ccc(C(=O)OCC#CCSc2nnc(-c3cccc4ccccc34)o2)cc1,4,8,2,-8,-24,-24
COC(=O)c1cc(=O)n(CCc2ccccc2)c(=Nc2ccc(F)cc2)s1,11,-1,-17,15,-14,10
COc1ccc(-c2cn3cc(C)ccc3n2)cc1F,76*,-11,61*,-2,-27,-16
COc1ccc(CNC(=O)CN2CCC(NC(=O)c3ccccc3C)CC2)cc1,1,-10,2,-6,8,1
O=C1N[C@H](Cc2ccccc2)COC(=O)[C@H](Cc2ccc(F)cc2)CC/C=C/C[C@H]1CC(=O)N(CCO)Cc1ccccc1,3,4,2,15,0,12
CCC(=O)NC(c1ccc(C)cc1)c1cc(Cl)c2cccnc2c1O (stereo not given),29,-3,-18,49,3,2
CCOc1ccc(NC(=O)CN(C)C(=O)c2sccc2-c2ccccc2)cc1OCC,6,8,3,1,-4,4
Cc1cccc2sc(NNC(=O)c3cc(-c4cccs4)nc4ccccc34)nc12,88*,33,47,56*,-12,6
CC(=NNC(=S)Nc1cccc(C)c1)c1ccccn1,-123,-12,-31,-55,-7,-215
C[C@H](CO)N1C[C@H](C)[C@@H](CN(C)C(=O)Nc2ccc(F)cc2)Oc2ncc(-c3ccc(F)cc3)cc2C1=O,6,-12,5,9,0,-14
SMILES,TWEAK Fn14 block,CF NFkB inh,TROY NFkB inh,Peg3 prom inh,KKLEB tox,HIF-2a inh
CCOC(=O)c1[nH]c2ccccc2c1NC(=O)c1ccc(Br)o1,66*,-32,-5,25,12,-25
CC1CCC(C(C)C)C(OC(=O)Cn2c(-c3ccccc3)[n+](C)c3ccccc32)C1 (stereo not given),64*,55*!,57*,65*,-54*!,-2
COc1ccc(NC(=O)C2CCCN2S(=O)(=O)c2ccc(Cl)cc2)cc1 (stereo not given),77*,-13,-4,8,7,10
O=C(N/N=C/c1ccccc1)c1n[nH]c2c1CCCC2,54*,-2,10,-1,-32,-112
COc1ccc(C2=CC(=O)N(Nc3ccccc3)C2=O)cc1,12,29,3,40,2,34
Cc1ccc(NC(=O)CSc2ncnc3ccccc23)cc1S(=O)(=O)N1CCCCCC1,87*,45,53*,6,-10,27
COc1ccc(N=C2S/C(=C\c3ccc(OC(C)C(=O)O)c(OC)c3)C(=O)N2CCc2c[nH]c3ccccc23)cc1 (stereo not given),39,17,54*,5,-6,17
CCOc1ccccc1C(=O)N1CCN(c2cccc(Cl)c2)CC1,-28,41,23,10,-30,4
COc1ccc(O)c(C(=O)CC(=O)c2ccc(F)cc2)c1,85*,-12,40,-13,-31,10
COc1ccc(OC)c(NC(=O)CSc2ncnc3c2cnn3-c2ccccc2Cl)c1,74*,-16,40,13,3,27
CC1=C(/C=C/C(=O)O)C(C)(C)CCC1,-1,8,4,10,-16,4
CSc1ncc(Cl)c(C(=O)Nc2cccc(C)c2)n1,1,-10,-7,4,4,-15
Cc1ccc(C(C(=O)NCc2ccccc2)N(Cc2ccco2)C(=O)c2snc(C(N)=O)c2N)o1 (stereo not given),12,22,-17,52*,-6,16
Cc1c(C(=O)Nc2cc(F)ccc2F)sc2nc3n(c(=O)c12)CCCCC3,-48,26,-29,-187,-2,-182
CCN1C(=O)C(C(=O)Nc2ccc(OC)cc2)C2CC1(C)Oc1ccccc12 (stereo not given),78*,-9,nt,-88,8,-63
Cc1cc(C)nc(OC(C(=O)O)C(OCCc2ccccc2)(c2ccc(F)cc2)c2ccc(F)cc2)n1 (stereo not given),38,23,38,21,7,16
CCc1oc2ccccc2c1C(=O)c1cc(Br)c(O)c(Br)c1,-29,44,52*,30,-30,5
COc1ccc(S(=O)(=O)N2CCC(NC(=O)C3CCCCC3)CC2)cc1,80*,-10,-14,8,1,6
CSc1ccc(OC2(C)CCN(Cc3ccc(OC(F)(F)F)cc3)C2)cc1 (stereo not given),-5,0,4,13,1,2
O=C1C(=O)N(Cc2cccs2)c2ccccc21,-16,8,-16,12,-1,22
C=CCN1C(=O)/C(=C\c2cc(Br)c(OCc3ccccn3)c(OC)c2)SC1=S,6,50*,-8,3,-39,14
Cn1c(-c2nonc2N)nc2ccccc21,-4,-18,-5,-23,6,-21
